This is an account of results in ChEMBL document CHEMBL1157539, “Thousands of chemical starting points for antimalarial lead identification” (Nature, 2010).

What all share (type): functional
For assay [1], the system named is Plasmodium falciparum. The experiment in a line: GSK_TCMDC: Inhibition of Plasmodium falciparum 3D7 in whole red blood cells, using parasite LDH activity as an index of growth. Test compounds present at 2uM.
Assay [2] relates to Plasmodium falciparum. The experiment in a line: GSK_TCMDC: Inhibition of Plasmodium falciparum Dd2 in whole red blood cells, using parasite LDH activity as an index of growth. Test compounds present at 2uM.
Another assay has as its system HepG2. The experiment in a line: GSK_TCMDC: Percent inhibition of human HepG2 cell line. Test compounds present at 10uM.

One may read the Inhibition as the share of the control response that was lost under treatment. As for `O=C(c1cc2cccc([N+](=O)[O-])c2[nH]1)N1CCC(CCN2CCC(c3c[nH]c4ccccc34)CC2)CC1`, the values for the Inhibition with Plasmodium falciparum [1], in the assay with Plasmodium falciparum [2] and in the assay on HepG2 were 89%, 24% and 45%, respectively.
The like results for `COC(=O)Cn1c(C2CCN(CC3CCN(C(=O)/C=C/c4ccc(Cl)c(Cl)c4)CC3)CC2)nc2ccccc21` were, in that order, 86%, 2% and 19%.
The like results for `Cl.Nc1cccc(C=CC(=O)N=c2cc[nH]c3ccccc23)c1` were, in that order, 98%, 60% and 7%.
`Cc1nc2ccc3nc(NC(=O)c4ccno4)sc3c2s1`: the Inhibition in the assay on Plasmodium falciparum [1] is listed as 99%; in the assay with Plasmodium falciparum [2] it was 97%; in the assay with HepG2 it was 6%.
The like results for `CCN1CCCC(CNC(=O)/C(=C/C=C/c2cc3cc(Cl)c(Cl)cc3[nH]2)OC)C1` (stereo not given) were, in that order, 93%, 89% and 33%.
As to `CCN1CCN(c2cc(C)c3cc(NC(=O)c4ccc(Br)o4)ccc3n2)CC1`, the Inhibition in the assay on Plasmodium falciparum [1] stood at 98%; with Plasmodium falciparum [2] it was 13%; in the assay with HepG2, 0%.
As to `COc1cc(Nc2ncnc3cc(OC)c(OC)cc23)cc([N+](=O)[O-])c1.Cl`, the values for the Inhibition with Plasmodium falciparum [1], in the assay with Plasmodium falciparum [2] and with HepG2 were 97%, 6% and 8%, respectively.
The like results for `COc1cc2nc(C)nc(Nc3ccc4c(ccn4Cc4ccccc4)c3)c2cc1OC.Cl` were, in that order, 100%, 99% and 2%.
The like results for `Cc1ccc(Nc2nc(N/N=C/c3cc4c(cc3Br)OCO4)nc(Nc3ccc([N+](=O)[O-])cc3)n2)cc1C` were, in that order, 100%, 89% and 23%.
For `Cc1nc(N/C(N)=N/C(=O)NC2CCCCC2)nc2ccccc12` the same measures were 95%, 99% and 21%.
As for `N#Cc1cccc(C(=O)Nc2ccc(-c3ccc(CN4CCCC4)cc3)cc2)c1.O=C(O)C(F)(F)F`, the Inhibition in the assay on Plasmodium falciparum [1] worked out at 92%; in the assay on Plasmodium falciparum [2] it was 32%; in the assay with HepG2 it was 38%.
The like results for `O=C(Nc1ccccc1Cl)c1cc2ccccc2cc1O` were, in that order, 94%, 72% and 2%.
For `Cc1cc2nc(-c3ccc(OCC(=O)NCc4ccc(C(C)(C)C)cc4)cc3)[nH]c2cc1C` the same measures were 94%, 0% and 11%.
For `COc1ccc(OC)c(-c2ccc(O)c(CNCC(C)c3ccccc3)c2)c1` (stereo not given) the same measures were 98%, 96% and 26%.
On to `Cc1noc(C)c1C(=O)N1CCc2cc3nccc(N4CCN5CCC[C@H]5C4)c3cc21`, for which the Inhibition with Plasmodium falciparum [1] was 93%; with Plasmodium falciparum [2], 9%; in the assay with HepG2 it was 7%.
For `Br.Cc1cc(Br)c(OCCCON2C(=N)N=C(N)NC2(C)C)c(Br)c1` the same measures were 95%, 97% and 62%.
For `O=c1cc(NCCCNCc2cccc3c2OC(F)(F)O3)[nH]c2ccccc12` the same measures were 88%, 15% and 4%.
The like results for `Cc1ccccc1N1CCN(c2ccc(C(=O)NC3CC3)cn2)CC1.O=C(O)C(F)(F)F` were, in that order, 96%, 96% and 14%.
Turning to `Cc1ccc(O)cc1Nc1ccnc2cc(-c3csc(CN(C)CCN(C)C)n3)ccc12`, the Inhibition in the assay with Plasmodium falciparum [1] is on record as 100%; in the assay with Plasmodium falciparum [2], 80%; with HepG2 it was 3%.
The like results for `CC(C)c1ccc(CN2CCCCC(NC(=O)c3cc(-c4ccccc4Cl)cs3)C2)cc1.O=C(O)C(F)(F)F` (stereo not given) were, in that order, 100%, 64% and 8%.
In the case of `CCCc1cc(Cc2cnc(N)nc2N)cc(OC)c1OC`, the Inhibition is on record as 87% in the assay on Plasmodium falciparum [1], 4% in the assay with Plasmodium falciparum [2] and 2% with HepG2.
Turning to `COc1cc(NC(=O)Nc2ccc(Br)cc2C(=O)Nc2ccc(Br)cc2)cc(OC)c1OC`, the results for the Inhibition in the assay on Plasmodium falciparum [1], in the assay on Plasmodium falciparum [2] and in the assay on HepG2 were 99%, 98% and 0%, respectively.
In the case of `COc1ccc(CNc2ccnc(-n3cnc4cc(C)c(C)cc43)n2)cc1Cl.O=C(O)C(F)(F)F`, the Inhibition in the assay on Plasmodium falciparum [1] was 100%; in the assay with Plasmodium falciparum [2], 100%; in the assay on HepG2, 6%.
On to `CCN(CCCN1CCCCC1)c1cc(C)nc(Nc2ccc(C)c(Cl)c2)n1.O=C(O)C(F)(F)F`, for which the Inhibition in the assay on Plasmodium falciparum [1] was determined as 100%; with Plasmodium falciparum [2] it was 100%; in the assay with HepG2, 32%.
On to `CC1(C)CN(CCC2CCC(NC(=O)/C=C/c3ccccc3F)CC2)Cc2ccc(C#N)cc21.Cl` (stereo not given), for which the Inhibition is listed as 89% in the assay with Plasmodium falciparum [1], 82% in the assay on Plasmodium falciparum [2] and 0% in the assay on HepG2.
The like results for `Cc1ccc(Nc2ccnc(Nc3ccc(C)c(F)c3)n2)cc1O.Cl` were, in that order, 100%, 27% and 4%.
For `FC(F)(F)c1cccc2c(NN=Cc3ccccc3)ccnc12` the same measures were 100%, 90% and 10%.
The like results for `O=C(O)C(F)(F)F.c1ccc(CNCc2ccc(-c3ccc(-c4nc5ccccc5[nH]4)cc3)cc2)cc1` were, in that order, 100%, 93% and 32%.
Regarding `CC1CCC(C(C)C)C(OC(=O)CSc2nnc3c(n2)[nH]c2ccccc23)C1` (stereo not given), the figures for the Inhibition in the assay with Plasmodium falciparum [1], in the assay with Plasmodium falciparum [2] and with HepG2 were 88%, 74% and 0%, respectively.
The like results for `CN(C)CCCSc1ccccc1NC(=O)C=Cc1ccccc1` were, in that order, 85%, 0% and 0%.
